Columns and labels:
[1] = target: Sphingosine kinase 1 (Homo sapiens) (UniProt Q9NYA1); settings: at 1 µM;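 also: mean SPHK1 inhibition value reported from the GSK PKIS kinase panel screen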
[2] = target: T1, Sphingosine kinase 2 (Homo sapiens) (UniProt Q9NRA0); settings: at 0.1 µM
T1 sequence (whole entry): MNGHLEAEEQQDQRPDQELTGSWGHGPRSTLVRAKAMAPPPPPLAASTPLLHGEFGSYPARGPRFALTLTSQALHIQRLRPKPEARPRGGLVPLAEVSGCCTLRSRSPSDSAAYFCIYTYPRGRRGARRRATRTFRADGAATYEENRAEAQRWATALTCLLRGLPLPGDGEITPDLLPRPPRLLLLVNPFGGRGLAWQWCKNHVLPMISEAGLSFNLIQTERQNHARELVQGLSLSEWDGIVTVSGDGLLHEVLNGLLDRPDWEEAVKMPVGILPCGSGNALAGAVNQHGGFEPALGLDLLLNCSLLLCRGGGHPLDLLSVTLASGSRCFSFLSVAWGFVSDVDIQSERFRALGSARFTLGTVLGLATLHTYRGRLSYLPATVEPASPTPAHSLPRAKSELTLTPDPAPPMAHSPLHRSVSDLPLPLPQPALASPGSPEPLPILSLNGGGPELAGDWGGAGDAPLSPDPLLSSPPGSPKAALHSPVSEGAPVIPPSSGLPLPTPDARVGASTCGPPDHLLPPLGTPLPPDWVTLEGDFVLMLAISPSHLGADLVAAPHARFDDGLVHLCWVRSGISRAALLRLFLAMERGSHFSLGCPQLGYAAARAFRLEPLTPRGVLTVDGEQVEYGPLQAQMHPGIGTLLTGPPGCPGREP

[3] = target: T1, Sphingosine kinase 2 (Homo sapiens); settings: at 1 µM
[4] = target: Casein kinase II subunit alpha (Homo sapiens) (UniProt P68400); settings: at 0.1 µM
Sequence of Casein kinase II subunit alpha (Homo sapiens) (P68400 whole entry, looked up): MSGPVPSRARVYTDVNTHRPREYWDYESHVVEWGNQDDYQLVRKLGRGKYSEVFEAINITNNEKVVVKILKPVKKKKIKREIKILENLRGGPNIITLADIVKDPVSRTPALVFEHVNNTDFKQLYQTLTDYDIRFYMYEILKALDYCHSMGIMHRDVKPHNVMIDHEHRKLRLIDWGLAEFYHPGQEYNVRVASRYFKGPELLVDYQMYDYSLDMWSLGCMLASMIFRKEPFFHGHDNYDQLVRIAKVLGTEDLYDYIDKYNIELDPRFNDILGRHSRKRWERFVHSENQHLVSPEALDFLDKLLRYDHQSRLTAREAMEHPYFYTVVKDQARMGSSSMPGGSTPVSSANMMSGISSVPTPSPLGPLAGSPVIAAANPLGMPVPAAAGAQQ

[5] = target: Casein kinase II subunit alpha (Homo sapiens) (UniProt P68400); settings: at 1 µM
[6] = target: T2, Inhibitor of nuclear factor kappa-B kinase subunit alpha (Homo sapiens) (UniProt O15111); settings: at 0.1 µM
T2 sequence (whole entry): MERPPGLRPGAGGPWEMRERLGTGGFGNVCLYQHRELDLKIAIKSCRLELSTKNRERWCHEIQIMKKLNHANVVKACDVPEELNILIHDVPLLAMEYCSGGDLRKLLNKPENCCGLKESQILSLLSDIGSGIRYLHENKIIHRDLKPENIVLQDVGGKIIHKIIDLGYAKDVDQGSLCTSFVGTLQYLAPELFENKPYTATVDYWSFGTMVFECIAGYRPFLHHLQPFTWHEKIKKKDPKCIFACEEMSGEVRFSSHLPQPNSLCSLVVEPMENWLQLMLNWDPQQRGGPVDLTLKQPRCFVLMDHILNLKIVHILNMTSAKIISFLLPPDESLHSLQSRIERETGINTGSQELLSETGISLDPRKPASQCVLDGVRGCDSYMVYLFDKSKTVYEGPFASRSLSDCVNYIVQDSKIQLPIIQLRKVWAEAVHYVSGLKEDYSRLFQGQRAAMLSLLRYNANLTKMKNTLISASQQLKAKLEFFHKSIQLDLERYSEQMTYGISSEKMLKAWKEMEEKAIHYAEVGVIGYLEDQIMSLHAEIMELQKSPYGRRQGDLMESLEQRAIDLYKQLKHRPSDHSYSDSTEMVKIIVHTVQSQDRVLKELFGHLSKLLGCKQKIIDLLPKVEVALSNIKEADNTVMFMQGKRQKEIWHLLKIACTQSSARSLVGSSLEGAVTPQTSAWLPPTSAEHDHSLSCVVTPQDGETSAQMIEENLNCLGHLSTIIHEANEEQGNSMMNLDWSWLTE

[7] = target: T2, Inhibitor of nuclear factor kappa-B kinase subunit alpha (Homo sapiens); settings: at 1 µM
[8] = target: T3, Inhibitor of nuclear factor kappa-B kinase subunit beta (Homo sapiens) (UniProt O14920); settings: at 0.1 µM
T3 sequence (whole entry): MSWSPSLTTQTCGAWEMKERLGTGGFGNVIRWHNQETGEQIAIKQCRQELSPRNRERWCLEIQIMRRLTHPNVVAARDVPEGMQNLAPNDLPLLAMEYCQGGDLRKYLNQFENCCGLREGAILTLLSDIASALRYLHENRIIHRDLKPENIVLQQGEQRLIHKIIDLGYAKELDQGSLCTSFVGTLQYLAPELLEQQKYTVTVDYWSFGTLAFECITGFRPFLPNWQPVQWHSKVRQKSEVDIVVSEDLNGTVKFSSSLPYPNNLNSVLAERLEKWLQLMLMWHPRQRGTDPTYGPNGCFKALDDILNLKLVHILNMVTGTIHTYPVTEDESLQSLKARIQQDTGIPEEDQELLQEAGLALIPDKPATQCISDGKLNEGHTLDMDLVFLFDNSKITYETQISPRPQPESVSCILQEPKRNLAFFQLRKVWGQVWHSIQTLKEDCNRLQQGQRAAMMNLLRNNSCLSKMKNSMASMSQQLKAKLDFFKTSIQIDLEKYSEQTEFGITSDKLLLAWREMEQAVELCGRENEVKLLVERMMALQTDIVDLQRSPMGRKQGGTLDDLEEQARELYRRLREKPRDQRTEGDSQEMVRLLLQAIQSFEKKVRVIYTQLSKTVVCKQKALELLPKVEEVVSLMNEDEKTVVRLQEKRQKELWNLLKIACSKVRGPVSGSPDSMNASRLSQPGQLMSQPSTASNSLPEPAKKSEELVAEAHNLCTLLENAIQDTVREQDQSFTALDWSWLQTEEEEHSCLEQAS

[9] = target: T3, Inhibitor of nuclear factor kappa-B kinase subunit beta (Homo sapiens); settings: at 1 µM
[10] = target: T4, Inhibitor of nuclear factor kappa-B kinase subunit epsilon (Homo sapiens) (UniProt Q14164); settings: at 0.1 µM
T4 sequence (whole entry): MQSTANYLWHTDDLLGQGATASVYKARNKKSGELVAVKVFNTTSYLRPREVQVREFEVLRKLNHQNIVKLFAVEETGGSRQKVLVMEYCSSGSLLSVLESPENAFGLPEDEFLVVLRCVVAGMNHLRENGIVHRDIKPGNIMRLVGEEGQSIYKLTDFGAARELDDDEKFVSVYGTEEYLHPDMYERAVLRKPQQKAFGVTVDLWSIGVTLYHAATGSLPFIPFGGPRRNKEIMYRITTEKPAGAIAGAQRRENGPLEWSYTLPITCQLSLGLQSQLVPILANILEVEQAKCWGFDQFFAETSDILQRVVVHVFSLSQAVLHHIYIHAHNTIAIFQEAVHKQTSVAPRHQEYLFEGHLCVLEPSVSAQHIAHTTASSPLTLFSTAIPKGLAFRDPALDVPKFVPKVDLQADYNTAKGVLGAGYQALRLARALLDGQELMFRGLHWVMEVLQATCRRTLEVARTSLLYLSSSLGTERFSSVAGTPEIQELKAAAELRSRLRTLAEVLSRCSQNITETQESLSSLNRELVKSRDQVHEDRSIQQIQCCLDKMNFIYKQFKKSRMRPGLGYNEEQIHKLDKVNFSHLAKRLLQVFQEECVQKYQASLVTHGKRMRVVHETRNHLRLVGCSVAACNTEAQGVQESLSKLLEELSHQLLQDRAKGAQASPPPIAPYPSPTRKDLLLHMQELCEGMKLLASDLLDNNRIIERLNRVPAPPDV

[11] = target: T4, Inhibitor of nuclear factor kappa-B kinase subunit epsilon (Homo sapiens); settings: at 1 µM
[12] = target: T5, Serine/threonine-protein kinase Nek1 (Homo sapiens) (UniProt Q96PY6); settings: at 0.1 µM
T5 sequence (whole entry): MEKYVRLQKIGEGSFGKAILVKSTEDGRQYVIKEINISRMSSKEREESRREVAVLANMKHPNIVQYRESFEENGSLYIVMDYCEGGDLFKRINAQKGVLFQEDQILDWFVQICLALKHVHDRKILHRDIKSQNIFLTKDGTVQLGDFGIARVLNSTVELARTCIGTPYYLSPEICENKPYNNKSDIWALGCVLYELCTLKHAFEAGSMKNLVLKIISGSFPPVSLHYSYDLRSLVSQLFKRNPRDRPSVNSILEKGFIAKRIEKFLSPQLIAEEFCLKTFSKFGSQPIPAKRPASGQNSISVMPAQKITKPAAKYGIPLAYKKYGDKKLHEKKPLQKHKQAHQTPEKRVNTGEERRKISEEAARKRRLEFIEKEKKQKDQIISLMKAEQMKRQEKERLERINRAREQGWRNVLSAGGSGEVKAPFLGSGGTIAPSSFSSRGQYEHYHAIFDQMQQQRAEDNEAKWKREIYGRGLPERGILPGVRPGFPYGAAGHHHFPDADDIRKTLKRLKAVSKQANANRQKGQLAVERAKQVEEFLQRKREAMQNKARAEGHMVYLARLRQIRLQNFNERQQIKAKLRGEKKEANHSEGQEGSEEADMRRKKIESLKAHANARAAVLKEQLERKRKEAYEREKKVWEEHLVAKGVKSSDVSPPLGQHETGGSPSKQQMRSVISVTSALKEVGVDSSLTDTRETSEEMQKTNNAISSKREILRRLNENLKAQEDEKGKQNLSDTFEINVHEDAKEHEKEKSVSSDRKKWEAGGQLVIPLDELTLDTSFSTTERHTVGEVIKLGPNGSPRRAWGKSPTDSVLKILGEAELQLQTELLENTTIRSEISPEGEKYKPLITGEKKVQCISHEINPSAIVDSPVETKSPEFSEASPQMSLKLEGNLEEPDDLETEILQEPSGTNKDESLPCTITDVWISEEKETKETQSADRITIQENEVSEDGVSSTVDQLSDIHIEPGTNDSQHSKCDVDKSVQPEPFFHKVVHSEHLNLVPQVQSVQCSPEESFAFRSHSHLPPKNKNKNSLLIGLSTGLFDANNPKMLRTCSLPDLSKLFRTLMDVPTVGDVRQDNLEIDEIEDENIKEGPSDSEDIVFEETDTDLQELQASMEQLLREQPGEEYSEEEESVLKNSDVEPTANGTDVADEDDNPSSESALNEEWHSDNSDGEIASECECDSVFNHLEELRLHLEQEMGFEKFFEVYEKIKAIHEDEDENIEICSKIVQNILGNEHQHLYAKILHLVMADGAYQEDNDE

[13] = target: T5, Serine/threonine-protein kinase Nek1 (Homo sapiens); settings: at 1 µM
[14] = target: T6, Serine/threonine-protein kinase Nek2 (Homo sapiens) (UniProt P51955); settings: at 0.1 µM
T6 sequence (whole entry): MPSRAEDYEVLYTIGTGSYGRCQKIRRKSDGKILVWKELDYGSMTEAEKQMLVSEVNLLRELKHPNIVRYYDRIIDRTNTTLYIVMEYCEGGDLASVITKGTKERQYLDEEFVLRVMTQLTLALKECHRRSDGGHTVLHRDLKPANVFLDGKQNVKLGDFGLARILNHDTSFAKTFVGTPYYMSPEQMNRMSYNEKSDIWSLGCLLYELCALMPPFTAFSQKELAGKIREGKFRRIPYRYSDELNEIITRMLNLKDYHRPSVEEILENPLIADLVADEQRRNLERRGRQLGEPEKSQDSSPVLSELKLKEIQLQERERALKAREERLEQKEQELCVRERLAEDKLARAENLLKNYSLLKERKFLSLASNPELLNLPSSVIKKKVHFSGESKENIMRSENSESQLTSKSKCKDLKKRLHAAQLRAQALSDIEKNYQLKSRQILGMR

[15] = target: T6, Serine/threonine-protein kinase Nek2 (Homo sapiens); settings: at 1 µM
[16] = target: Serine/threonine-protein kinase Nek6 (Homo sapiens) (UniProt Q9HC98); settings: at 0.1 µM
Sequence of Serine/threonine-protein kinase Nek6 (Homo sapiens) (Q9HC98 whole entry): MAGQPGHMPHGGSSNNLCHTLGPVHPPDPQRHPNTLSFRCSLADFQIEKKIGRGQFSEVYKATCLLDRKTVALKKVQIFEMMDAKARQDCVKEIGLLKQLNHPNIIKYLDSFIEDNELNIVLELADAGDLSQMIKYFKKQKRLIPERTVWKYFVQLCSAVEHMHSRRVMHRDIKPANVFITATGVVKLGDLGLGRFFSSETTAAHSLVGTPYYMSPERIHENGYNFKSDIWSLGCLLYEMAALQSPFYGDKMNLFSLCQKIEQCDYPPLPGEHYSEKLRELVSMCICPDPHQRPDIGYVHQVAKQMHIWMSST

[17] = target: Serine/threonine-protein kinase Nek6 (Homo sapiens) (UniProt Q9HC98); settings: at 1 µM
[18] = target: Serine/threonine-protein kinase Nek7 (Homo sapiens) (UniProt Q8TDX7); settings: at 0.1 µM
Sequence of Serine/threonine-protein kinase Nek7 (Homo sapiens) (Q8TDX7 whole entry, looked up): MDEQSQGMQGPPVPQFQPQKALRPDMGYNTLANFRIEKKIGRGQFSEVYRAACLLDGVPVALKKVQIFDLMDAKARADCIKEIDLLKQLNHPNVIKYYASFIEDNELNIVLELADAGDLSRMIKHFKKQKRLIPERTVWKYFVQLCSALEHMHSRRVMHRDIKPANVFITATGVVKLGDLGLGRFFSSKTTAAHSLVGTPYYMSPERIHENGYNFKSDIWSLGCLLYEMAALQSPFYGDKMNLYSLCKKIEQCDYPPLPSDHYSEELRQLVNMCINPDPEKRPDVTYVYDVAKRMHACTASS

[19] = target: Serine/threonine-protein kinase Nek7 (Homo sapiens) (UniProt Q8TDX7); settings: at 1 µM
[20] = target: T7, Serine/threonine-protein kinase Nek9 (Homo sapiens) (UniProt Q8TD19); settings: at 0.1 µM;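 also: reported value is the mean percent inhibition of NEK9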
T7 sequence (whole entry): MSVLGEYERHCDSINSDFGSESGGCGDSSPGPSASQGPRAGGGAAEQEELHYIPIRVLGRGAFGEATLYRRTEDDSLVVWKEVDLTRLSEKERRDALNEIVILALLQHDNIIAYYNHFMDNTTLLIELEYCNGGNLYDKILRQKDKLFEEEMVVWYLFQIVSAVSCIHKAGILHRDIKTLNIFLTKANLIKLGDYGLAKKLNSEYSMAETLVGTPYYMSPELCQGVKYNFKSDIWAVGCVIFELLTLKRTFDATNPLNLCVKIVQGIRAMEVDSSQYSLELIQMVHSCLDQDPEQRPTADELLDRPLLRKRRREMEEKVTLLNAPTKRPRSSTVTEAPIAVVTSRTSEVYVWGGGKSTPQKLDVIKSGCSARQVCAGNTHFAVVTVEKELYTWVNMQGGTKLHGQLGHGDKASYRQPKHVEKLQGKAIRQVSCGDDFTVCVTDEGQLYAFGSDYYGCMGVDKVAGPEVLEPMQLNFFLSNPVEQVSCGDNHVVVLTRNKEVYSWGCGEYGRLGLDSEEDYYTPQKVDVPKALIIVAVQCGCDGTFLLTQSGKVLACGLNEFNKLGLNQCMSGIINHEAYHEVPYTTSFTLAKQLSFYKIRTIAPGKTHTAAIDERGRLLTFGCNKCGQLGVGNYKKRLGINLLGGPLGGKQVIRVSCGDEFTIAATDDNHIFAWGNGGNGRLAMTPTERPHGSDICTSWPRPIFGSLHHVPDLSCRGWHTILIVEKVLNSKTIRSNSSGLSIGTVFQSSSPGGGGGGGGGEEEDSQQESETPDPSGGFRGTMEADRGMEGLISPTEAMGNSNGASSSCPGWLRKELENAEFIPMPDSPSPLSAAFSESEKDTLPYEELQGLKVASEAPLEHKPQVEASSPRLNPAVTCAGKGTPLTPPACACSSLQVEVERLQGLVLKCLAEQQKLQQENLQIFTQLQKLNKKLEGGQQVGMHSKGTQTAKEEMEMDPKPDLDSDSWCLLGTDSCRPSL

Sequence of Sphingosine kinase 1 (Homo sapiens) (Q9NYA1 whole entry): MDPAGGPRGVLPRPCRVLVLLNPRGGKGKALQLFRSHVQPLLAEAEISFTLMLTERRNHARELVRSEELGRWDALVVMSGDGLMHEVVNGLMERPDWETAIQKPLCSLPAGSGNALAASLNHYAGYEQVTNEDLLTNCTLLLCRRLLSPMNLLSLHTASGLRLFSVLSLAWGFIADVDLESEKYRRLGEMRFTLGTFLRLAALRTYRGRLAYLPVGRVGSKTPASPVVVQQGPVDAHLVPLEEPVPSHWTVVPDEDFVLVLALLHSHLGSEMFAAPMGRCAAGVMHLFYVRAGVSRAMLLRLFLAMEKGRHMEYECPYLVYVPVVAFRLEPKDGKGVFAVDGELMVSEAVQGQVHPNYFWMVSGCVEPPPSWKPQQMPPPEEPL

Row | Compound | inhibition [1] [%] | inhibition [2] [%] | inhibition [3] [%] | inhibition [4] [%] | inhibition [5] [%] | inhibition [6] [%] | inhibition [7] [%] | inhibition [8] [%] | inhibition [9] [%] | inhibition [10] [%] | inhibition [11] [%] | inhibition [12] [%] | inhibition [13] [%] | inhibition [14] [%] | inhibition [15] [%] | inhibition [16] [%] | inhibition [17] [%] | inhibition [18] [%] | inhibition [19] [%] | inhibition [20] [%]
1 | COc1ccc(-c2coc3ncnc(N)c23)cc1 | 2.86 | 1.04 | -0.88 | 4.06 | -2.3 | 4.01 | -4.53 | 10.3 | 9.84 | 5.67 | 4.6 | 2.17 | 2.92 | 4.88 | 4.8 | 1.43 | 2.31 | 6.65 | 4.79 | 6.76
2 | Cc1nn(C)c2cc(N(C)c3ccnc(Nc4cccc(S(N)(=O)=O)c4)n3)ccc12 | 1.31 | 0.44 | 0.14 | 2.59 | 1.94 | 2.21 | 3.6 | 4.27 | 4.54 | 4.1 | 4.76 | 2.28 | 3.95 | 3.82 | 5.14 | 0.43 | 1.3 | 5.76 | 3.53 | 8.48
